# Test results taken from publication PMC4336329 (PLoS ONE, 2015).
# Screen size: about 310,000 compounds; about 14,000 (4.5%) showed an effect of 50% or more. The effect is printed as a negative number. Only a selection was taken, and strong results are over-represented in it overall.
# Target: human ether-à-go-go-related gene (hERG) potassium channel (human, UniProt Q12809)
# Assay: primary screen, population patch clamp on CHO cells stably expressing hERG; higher = less effect of the substance
# 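Note: peak tail current of the secondary pulse compared with the same well before compound.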
# human ether-à-go-go-related gene (hERG) potassium channel, sequence (Q12809 whole entry, looked up): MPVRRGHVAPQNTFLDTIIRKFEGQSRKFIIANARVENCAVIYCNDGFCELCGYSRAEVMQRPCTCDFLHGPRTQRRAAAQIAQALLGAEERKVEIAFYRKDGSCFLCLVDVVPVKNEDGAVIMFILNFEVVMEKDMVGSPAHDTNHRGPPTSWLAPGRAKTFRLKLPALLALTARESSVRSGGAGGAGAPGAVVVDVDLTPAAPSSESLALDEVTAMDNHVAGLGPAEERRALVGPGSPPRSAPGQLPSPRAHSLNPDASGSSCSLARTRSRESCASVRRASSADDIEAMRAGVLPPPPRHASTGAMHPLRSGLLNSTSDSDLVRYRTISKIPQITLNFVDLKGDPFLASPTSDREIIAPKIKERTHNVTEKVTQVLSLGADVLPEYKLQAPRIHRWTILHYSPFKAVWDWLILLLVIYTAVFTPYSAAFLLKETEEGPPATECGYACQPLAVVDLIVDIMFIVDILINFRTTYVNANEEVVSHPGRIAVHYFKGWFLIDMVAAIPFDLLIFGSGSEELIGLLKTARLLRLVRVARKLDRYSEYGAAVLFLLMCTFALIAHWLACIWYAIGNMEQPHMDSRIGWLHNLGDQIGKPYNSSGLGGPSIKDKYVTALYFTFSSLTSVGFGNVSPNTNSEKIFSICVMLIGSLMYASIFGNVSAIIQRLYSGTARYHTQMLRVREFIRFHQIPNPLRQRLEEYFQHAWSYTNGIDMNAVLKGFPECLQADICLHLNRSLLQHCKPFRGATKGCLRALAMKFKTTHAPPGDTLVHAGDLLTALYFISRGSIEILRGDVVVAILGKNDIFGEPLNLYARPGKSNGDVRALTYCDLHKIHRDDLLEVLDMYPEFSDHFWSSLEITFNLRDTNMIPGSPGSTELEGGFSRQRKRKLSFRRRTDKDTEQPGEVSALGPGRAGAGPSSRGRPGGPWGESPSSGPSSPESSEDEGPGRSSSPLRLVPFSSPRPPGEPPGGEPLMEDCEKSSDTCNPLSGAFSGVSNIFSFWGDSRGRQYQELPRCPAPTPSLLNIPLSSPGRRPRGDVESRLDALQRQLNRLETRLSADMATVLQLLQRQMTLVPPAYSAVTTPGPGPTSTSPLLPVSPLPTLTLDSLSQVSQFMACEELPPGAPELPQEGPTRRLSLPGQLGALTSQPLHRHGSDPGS
row,SMILES,"hERG current change (%, negative = inhibition) at 10uM"
1,O=C1CCN(Cc2nnnn2CC2CCCO2)c2ccccc2N1 (stereo not shown),2.18%
2,O=C(CSc1nc2ccccc2c(=O)n1-c1ccccc1F)NC1CCS(=O)(=O)C1 (stereo not shown),-57%
3,CN1CCN(CCCCOc2cccc3ccccc23)CC1.Cl,-27.4%
4,CCOC(=O)C1(CCCc2ccccc2)CCN(C(=O)c2cnn(CC)c2)CC1,-64.2%
5,CN(C)/C=C/C(=O)c1ccn(S(=O)(=O)c2ccccc2)c1,23.6%
6,CC1CCCC(N2CCN(C(=O)c3ccc(F)cc3)CC2)C1 (stereo not shown),-44.1%
7,CCOc1ccc(-n2c(-c3ccccc3)c[n+]3c2CCCCC3)cc1.[Br-],-67%
8,O=C(O)c1ccccc1SSc1ccccc1C(=O)O,25.5%
9,CCCN1CCC(=O)N(CCSc2ccc(OC)cc2)CC1,-45.4%
10,Cc1c(C(=O)N(C)C)c2ccc(Cl)cc2n1O,15.6%
11,CCN1C(=O)c2cccc3c(NS(=O)(=O)c4ccc(NC(C)=O)cc4)ccc1c23,-8.89%
12,O=C(COC(=O)C1CCN(S(=O)(=O)c2cccc3cccnc23)CC1)c1ccccc1,7.23%
13,CCn1c2ccccc2c2cc(NC(=O)CSc3nnc(-c4ccc(OC)cc4)n3N)ccc21,-10.9%
14,CCn1c(SCC(=O)Nc2cc(OC)c(OC)c(OC)c2)nnc1-c1cccs1,-7.07%
15,CCOC(=O)c1ccc(NC(=S)N(CCCN(CC)CC)Cc2ccco2)cc1,-76.7%
16,O=C(O)Cc1sc(Nc2ccc(F)cc2)nc1-c1cccs1,15.3%
17,Cc1ccc(/C=N/n2c(COc3ccccc3)n[nH]c2=S)s1,14.6%
18,COC(=O)CSc1nnc(COc2cccc3ccccc23)o1,13.6%
19,O=C(NCc1ccco1)c1ccc(F)c(S(=O)(=O)N2CCCCC2)c1,-11.3%
20,O=C(c1ccc(F)cc1)C1CCN(S(=O)(=O)c2ccccc2)CC1,-43.1%
21,NC(=O)NCCN1CCN(c2ncc(C(F)(F)F)cc2Cl)CC1,-33.7%
22,Cc1ccc([N+](=O)[O-])cc1N=C(c1ccc([N+](=O)[O-])cc1)N1CCOCC1,-20.8%

row,SMILES,"hERG current change (%, negative = inhibition) at 10uM"
1,COc1ccc(C[C@H]2CN3C(=NC[C@@H]3C(C)C)N2C[C@H](C)NC(=O)c2ccc(C)c(Br)c2)cc1,-74.5%
2,COc1ccc(Br)cc1-c1nc2c(c(=O)[nH]c(=O)n2Cc2ccccc2)n1C,5.42%
3,Cc1ccc(-n2nc3c(=O)n(CCCC(=O)N4CCC(C)CC4)nc(C)c3c2C)cc1,-30.1%
4,COc1ccc(/C=C/C(=O)N2CCCc3ccccc32)cc1,-16.8%
5,COc1ccc(/C=C/C(=O)NCC(=O)N/N=C/c2cccnc2)cc1,-14.9%
6,CN(C)N=Nc1ccc(S(=O)(=O)N2CCSC2C(=O)O)cc1 (stereo not shown),2.21%
7,O=C(Cn1cccc1C(=O)c1ccccc1)NCCCN1CCOCC1,13.4%
8,CN(C)c1ccc(-n2cccc2/C=C/[N+](=O)[O-])cc1,20.2%
9,Cc1ccc(-n2nc3c(N4CCC(C(=O)N5CCN(C)CC5)CC4)nnc(C)c3c2C)cc1,11.9%
10,CCOC(=O)c1ccc2ncc(C(=O)OCC)c(NCCN(C)C)c2c1,-69.5%
11,C(=C\c1ccccc1)/C=N/Nc1ccc2nncn2n1,-19.7%
12,COc1ccc(S(=O)(=O)N(C)c2ccc(C(=O)NC3CC3)cc2)cc1,-12.6%
13,O=C(c1ccc(CS(=O)Cc2ccc(Cl)cc2)o1)N1CCN(c2ccccn2)CC1 (stereo not shown),-61.2%
14,COc1cccc(NC(=O)N2CCC(C(N)=O)(N3CCCCC3)CC2)c1,6.17%
15,O=C(O)c1ccc2cc(-c3ccccc3)[nH]c2c1,-30.8%
16,Cn1c(=O)[nH]c(=O)c2c1nc(CN1CCN(Cc3ccccc3)CC1)n2CC(N)=O,7.32%
17,Br.c1ccc(-c2ccccc2OCc2nnc3n2CCC3)cc1,16.3%
18,CCCCCN(C(=O)CCC(=O)OCc1cccc(Cl)c1)c1c(N)n(CCCC)c(=O)[nH]c1=O,8.16%
19,Fc1cccc(Cc2noc(CN3CCCCC3CCc3ccccn3)n2)c1 (stereo not shown),0.789%
20,Nn1c(SCC(=O)NC2CCCCC2)nnc1-c1ccccc1F,-3.17%
21,C=CCn1c(SCCC(=O)O)nnc1-c1cccs1,6.75%
